The source of these data is PubChem BioAssay (NCATS).

Records with an inconclusive call do not appear. Active and inactive are the calls of the source. Calls follow the shape of the dose curve; as a rule, active = well fitted curve in the direction sought with a large enough effect; inconclusive = small, poorly fitted or top-dose-only effect, or another doubt; inactive = no such curve, though single readings can be large; an effect the other way counts as inactive or inconclusive.

One experiment deals with Nanoluciferase (engineered Oplophorus gracilirostris luciferase). The experiment can be described thus: Primary Nanoluciferase (NLuc) qHTS assay for identification of artifact compounds. (AID 1845222).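 Also: NLuc secreted into diluted conditioned medium of S16 cells; 0% = DMSO and -100% = no enzyme.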 Conditions: NLuc-conditioned medium, Nano-Glo luminescence, 5 min; series mostly up to 54.1 µM; activity, negative = inhibition: at the top concentration. The method in brief:
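Concentration-response data were obtained by luminescence after 5 min with Nano-Glo substrate at 1:100. The enzyme was diluted S16 NLuc-expressing cell medium, preincubated with compound for 15 min at RT. Curves were fitted with a 4-parameter Hill model.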
`CC(C)n1cnc2c(Nc3cccc(Cl)c3)nc(NCCO)nc21`: the “activity, negative = inhibition” value is -0.884% (inactive).

With `O=C(CC1NCCC[C@H]1O)Cn1cnc2cc(Br)c(Cl)cc2c1=O` (some centres not stated), the “activity, negative = inhibition” value was -9.93% (inactive). On the same count and under the same terms, as for `Cc1c(C(=O)NCCCO)cnn1-c1nc(-c2cccc(C(F)(F)F)c2)cs1`, the figure is 1.67% (inactive); as for `COc1cccc(NC[C@@H](O)Cn2c3ccc(Br)cc3c3cc(Br)ccc32)c1`, -13.6% (inactive).

As to `CCC(=O)Nc1cccc(Oc2nc(Nc3ccc(N4CCN(C)CC4)cc3OC)ncc2Cl)c1`, the “activity, negative = inhibition” value was -0.722% (inactive).

Consider `O=C(Nc1cccc(C(F)(F)F)c1)c1ccccc1NCc1ccncc1`, for which the “activity, negative = inhibition” value was 4.3% (inactive). The same measure, in the same setting: as for `COc1cc2nc(-c3cc(F)ccc3O)nc(N[C@@H]3CNC[C@H]3C(C)(C)O)c2cc1OC`, the figure is 0.213% (inactive); as for `Cc1cc(CN)cc(C)c1NC(=O)c1ccc(-c2cc(Cl)ccc2Cl)o1`, -10.8% (inactive); as for `c1ccc(-c2cnc(Nc3ccc(OCCN4CCCC4)cc3)s2)cc1`, -4.27% (inactive). The same measure, in the same setting: as for `C=C1C(=O)O[C@@H]2/C=C(/C)CC3C=C(C[C@H](OC(=O)/C(C)=C\C)[C@@H]12)C(=O)O3` (some centres not stated), the figure is -10.5% (inactive); as for `CC1(C)SC2C(NC(=O)[C@H](NC(=O)N3CCNC3=O)c3ccccc3)C(=O)N2C1C(=O)O` (some centres not stated), 1.67% (inactive). Still for that read-out and setting: as for `CC1(C)SC2C(NC(=O)[C@H](C(=O)O)c3ccsc3)C(=O)N2C1C(=O)O` (some centres not stated), the figure is 2.62% (inactive). On to `COc1ccc(-c2nc(-c3cc(C(F)(F)F)cc(C(F)(F)F)c3)n(Cc3ccc(C(N)=O)cc3)c2-c2ccc(OC)cc2)cc1`, for which the “activity, negative = inhibition” value is -3.8% (inactive).

As for `CO[C@@H]1[C@@H](O[C@H]2O[C@@H](C)[C@H](O[C@@H]3C[C@](C)(O)[C@H](O)[C@@H](C)O3)[C@@H](N(C)C)[C@@H]2O)[C@@H](CC=O)C[C@@H](C)[C@@H](O[C@H]2CC[C@H](N(C)C)[C@H](C)O2)/C=C/C=C/C[C@@H](C)OC(=O)C[C@H]1O`, the “activity, negative = inhibition” value is -7.47% (inactive). With `CNc1nc(-c2ccc3c(N)n[nH]c3c2)cc(N2CC(C(=O)NC3CCCCC3)CCC2C)n1` (configuration not stated), the “activity, negative = inhibition” value was 0.301% (inactive).

For the molecule `CNc1cc(OC)c(C(=O)N[C@@H]2CCN(Cc3ccccc3)[C@@H]2C)cc1Cl`, the “activity, negative = inhibition” value is -0.171% (inactive). The same measure, in the same setting: as for `CN([C@H]1c2cc(OCCCC(F)(F)F)ccc2OC(C)(C)[C@@H]1O)S(C)(=O)=O`, the figure is 1.74% (inactive); as for `CCOC(=O)CCC(=O)O[C@H]1[C@H](O[C@@H]2[C@@H](C)[C@H](O[C@H]3C[C@@](C)(OC)[C@@H](O)[C@H](C)O3)[C@@H](C)C(=O)O[C@H](CC)[C@@](C)(O)[C@H](O)[C@@H](C)C(=O)[C@H](C)CC2(C)O)O[C@H](C)C[C@@H]1N(C)C` (some centres not stated), -0.602% (inactive). On the same count and under the same terms, the figure for `COc1cc(-c2cc(-c3cccc(O)c3)cnc2N)cc(OC)c1OC` is 1.38% (inactive); for `C=C1C(=O)O[C@@H]2C[C@@H](C)[C@]34C[C@]5(C(=O)O[C@H]6CC(C)=C([C@H](C)CCCO)[C@H](OC(=O)C(C)CC)[C@H]65)[C@@H](C(C)=C3C[C@@H]12)[C@H]4OC(C)=O` (some centres not stated) it is -4.06% [at 25.7 µM] (inactive). Same read-out and setting: the figure for `CC(=O)Nc1ccc(C(=O)Nc2ccccc2N)cc1` is -1.98% [at 25.7 µM] (inactive). As for `C[C@H](NC(=O)C(C)(C)Oc1ccc(C(F)(F)F)cn1)[C@@H](Cc1ccc(Cl)cc1)c1cccc(C#N)c1`, the “activity, negative = inhibition” value is -5.53% (inactive).

With `CN(C)CC(=O)Nc1ccc2[nH]c(=O)c3ccccc3c2c1`, the “activity, negative = inhibition” value is -3.69% (inactive). As to `CC(CCC1(O)OC2CC3C4CC=C5CC(O[C@@H]6O[C@H](CO)[C@@H](O[C@@H]7O[C@H](CO)[C@@H](O)[C@H](O)[C@H]7O)[C@H](O)[C@H]6O[C@@H]6O[C@@H](C)[C@H](O)[C@@H](O)[C@H]6O)CCC5(C)C4CCC3(C)C2C1C)CO[C@@H]1O[C@H](CO)[C@@H](O)[C@H](O)[C@H]1O` (some centres not stated), the activity, negative = inhibition is 4.58% [at 11.6 µM] (inactive). The same measure, in the same setting: as for `C[C@@H](CN1CCC(n2c(=O)[nH]c3cc(Cl)ccc32)CC1)NC(=O)c1ccc2ccccc2c1`, the figure is -0.323% (inactive). Still for that read-out and setting: the figure for `CC(C)c1ccc(NC(=O)C(c2ccccc2)N(C)C(=O)Cc2c[nH]c3ccccc23)cc1` (configuration not stated) is -4.28% (inactive); for `COc1ccc2c(c1)CN(C(=O)CCN1CCC(Cc3ccccc3)CC1)CCS2` it is -1.17% [at 25.7 µM] (inactive). On the same count and under the same terms, as for `C=C1C(=O)O[C@@H]2[C@H]1[C@H](O)C[C@]1(C)[C@@H](O)CC=C(C)[C@@H]21`, the figure is 4.28% (inactive); as for `CCNC(=O)[C@@H]1CCCN1C(=O)[C@H](CCCN=C(N)N)NC(=O)[C@H](CC(C)C)NC(=O)[C@@H](CC(C)C)NC(=O)[C@H](Cc1ccc(O)cc1)NC(=O)[C@H](CO)NC(=O)[C@H](Cc1c[nH]c2ccccc12)NC(=O)[C@H](Cc1cnc[nH]1)NC(=O)[C@@H]1CCC(=O)N1`, 0.485% [at 25.7 µM] (inactive); as for `CCN(CC)Cc1cccc(/C=C/c2nc3ccc(F)cc3c(=O)n2-c2ccccc2Cl)n1`, 3.31% (inactive). For the molecule `C=C(C(=O)O)C1CC2=C(C)C(=O)CC2C(C)CC1O` (configuration not stated), the “activity, negative = inhibition” value is 3.7% (inactive).

Tested on in the next experiment: not listed separately
In words: Primary redox qHTS assay for identification of artifact compounds. (AID 1845223).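 Also: 0% = DMSO and 100% = reference compound.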 Conditions: Amplex Red/HRP redox cycling with DTT, fluorescence; series mostly up to 53.8 µM; redox activity (% of DA3003): at the top concentration. The method in brief: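 Amplex Red (25 uM) and HRP (250 mU/mL) in HBSS, with compounds for 15 min, then 250 uM DTT for 30 min, room temperature, dark. Fluorescence 525/598 nm read; normalized to DMSO and 10 uM DA3003; Hill fit.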
A general note: qHTS replaces the single test concentration by a dilution series.
Consider `COc1ccc(-c2c(C)c(C(=O)NN3CCCCC3)nn2-c2ccc(Cl)cc2Cl)cc1`, for which the “redox activity (% of DA3003)” value was 2.55% (inactive). Still for that read-out and setting: the figure for `O=C(CC1NCCC[C@H]1O)Cn1cnc2cc(Br)c(Cl)cc2c1=O` (some centres not stated) is -4.07% (inactive); for `COc1cccc(NC[C@@H](O)Cn2c3ccc(Br)cc3c3cc(Br)ccc32)c1` it is -1.84% (inactive); for `C[C@@H](O[C@H]1OCCN(Cc2n[nH]nc2CN(C)C)[C@H]1c1ccc(F)cc1)c1cc(C(F)(F)F)cc(C(F)(F)F)c1` it is -4.74% (inactive). Still for that read-out and setting: as for `CC[C@H](C)[C@H]1O[C@]2(CC[C@@H]1C)C[C@@H]1C[C@@H](C/C=C(\C)[C@@H](O[C@H]3C[C@H](OC)[C@@H](O[C@H]4C[C@H](OC)[C@@H](O)[C@H](C)O4)[C@H](C)O3)[C@@H](C)/C=C/C=C3\CO[C@@H]4[C@H](O)C(C)=C[C@@H](C(=O)O1)[C@]34O)O2`, the figure is 10% (inactive). Take `O=C(Nc1cccc(C(F)(F)F)c1)c1ccccc1NCc1ccncc1`: the “redox activity (% of DA3003)” value was -11.3% (inactive). Same read-out and setting: as for `Cc1cc(CN)cc(C)c1NC(=O)c1ccc(-c2cc(Cl)ccc2Cl)o1`, the figure is 17.3% (inactive). Same read-out and setting: as for `c1ccc(-c2cnc(Nc3ccc(OCCN4CCCC4)cc3)s2)cc1`, the figure is -4.55% (inactive).

For `C=C1C(=O)O[C@@H]2/C=C(/C)CC3C=C(C[C@H](OC(=O)/C(C)=C\C)[C@@H]12)C(=O)O3` (some centres not stated), the “redox activity (% of DA3003)” value is 7.87% (inactive). The same measure, in the same setting: as for `CC1(C)SC2C(NC(=O)[C@H](C(=O)O)c3ccsc3)C(=O)N2C1C(=O)O` (some centres not stated), the figure is 1.53% (inactive); as for `COc1ccc(-c2nc(-c3cc(C(F)(F)F)cc(C(F)(F)F)c3)n(Cc3ccc(C(N)=O)cc3)c2-c2ccc(OC)cc2)cc1`, -0.341% (inactive). Still for that read-out and setting: the figure for `Fc1ccccc1CNCc1ccc(-c2ccnc3[nH]ccc23)cc1` is -8.68% (inactive); for `CCCCc1nc(C)c(CC(=S)N(C)C)c(=O)n1Cc1ccc(-c2ccccc2-c2nn[nH]n2)cc1` it is 6.11% (inactive); for `CNc1nc(-c2ccc3c(N)n[nH]c3c2)cc(N2CC(C(=O)NC3CCCCC3)CCC2C)n1` (configuration not stated) it is -6.49% (inactive). Regarding `CNc1cc(OC)c(C(=O)N[C@@H]2CCN(Cc3ccccc3)[C@@H]2C)cc1Cl`, the “redox activity (% of DA3003)” value is -0.807% (inactive). Same read-out and setting: the figure for `CN([C@H]1c2cc(OCCCC(F)(F)F)ccc2OC(C)(C)[C@@H]1O)S(C)(=O)=O` is 17.1% (inactive); for `CCOC(=O)CCC(=O)O[C@H]1[C@H](O[C@@H]2[C@@H](C)[C@H](O[C@H]3C[C@@](C)(OC)[C@@H](O)[C@H](C)O3)[C@@H](C)C(=O)O[C@H](CC)[C@@](C)(O)[C@H](O)[C@@H](C)C(=O)[C@H](C)CC2(C)O)O[C@H](C)C[C@@H]1N(C)C` (some centres not stated) it is 14.3% (inactive). The same measure, in the same setting: as for `COc1cc(-c2cc(-c3cccc(O)c3)cnc2N)cc(OC)c1OC`, the figure is -11% (inactive); as for `C=C1C(=O)O[C@@H]2C[C@@H](C)[C@]34C[C@]5(C(=O)O[C@H]6CC(C)=C([C@H](C)CCCO)[C@H](OC(=O)C(C)CC)[C@H]65)[C@@H](C(C)=C3C[C@@H]12)[C@H]4OC(C)=O` (some centres not stated), 6.81% [at 25.6 µM] (inactive); as for `CC(=O)Nc1ccc(C(=O)Nc2ccccc2N)cc1`, -1.71% [at 25.6 µM] (inactive). The same measure, in the same setting: the figure for `C[C@H](NC(=O)C(C)(C)Oc1ccc(C(F)(F)F)cn1)[C@@H](Cc1ccc(Cl)cc1)c1cccc(C#N)c1` is 3.8% (inactive); for `CN(C)CC(=O)Nc1ccc2[nH]c(=O)c3ccccc3c2c1` it is -4.42% (inactive); for `CC(CCC1(O)OC2CC3C4CC=C5CC(O[C@@H]6O[C@H](CO)[C@@H](O[C@@H]7O[C@H](CO)[C@@H](O)[C@H](O)[C@H]7O)[C@H](O)[C@H]6O[C@@H]6O[C@@H](C)[C@H](O)[C@@H](O)[C@H]6O)CCC5(C)C4CCC3(C)C2C1C)CO[C@@H]1O[C@H](CO)[C@@H](O)[C@H](O)[C@H]1O` (some centres not stated) it is 5.01% [at 11.5 µM] (inactive). `C[C@@H](CN1CCC(n2c(=O)[nH]c3cc(Cl)ccc32)CC1)NC(=O)c1ccc2ccccc2c1`: the “redox activity (% of DA3003)” value is 11.2% (inactive). Still for that read-out and setting: the figure for `CC(C)c1ccc(NC(=O)C(c2ccccc2)N(C)C(=O)Cc2c[nH]c3ccccc23)cc1` (configuration not stated) is -1.21% (inactive); for `CCCCC(=O)N(Cc1ccc(-c2ccccc2-c2nn[nH]n2)cc1)C(C(=O)O)C(C)C` (configuration not stated) it is 1.09% (inactive). Still for that read-out and setting: the figure for `CCCCc1nc(Cl)c(CO)n1Cc1ccc(-c2ccccc2-c2nnn[nH]2)cc1` is -0.499% (inactive); for `C=C1C(=O)O[C@@H]2[C@H]1[C@H](O)C[C@]1(C)[C@@H](O)CC=C(C)[C@@H]21` it is -3.16% (inactive); for `COc1ccc(C2(CNC(=O)[C@](C)(Cc3c[nH]c4ccccc34)NC(=O)Nc3ccc([N+](=O)[O-])cc3)CCCCC2)nc1` it is -4.82% (inactive). The same measure, in the same setting: the figure for `CCN(CC)Cc1cccc(/C=C/c2nc3ccc(F)cc3c(=O)n2-c2ccccc2Cl)n1` is 9.84% (inactive); for `C=C(C(=O)O)C1CC2=C(C)C(=O)CC2C(C)CC1O` (configuration not stated) it is 1.94% (inactive).
